Laboratory results published in PubChem BioAssay (Tox21).
Values joined by “and” are separate entries in the source; they are usually repeats but may differ in a detail not shown here. Equal values may be shown once. A number with no mark means an inactive call. Records with an inconclusive call do not appear. Where a call stands in place of a potency, no number is given. Active and inactive are the calls of the source. Unless noted, the call rests on the fitted dose curve; in most records, active means well fitted curve in the direction sought with a large enough effect in the repeat runs; inconclusive means weak or mixed curves; inactive means no such curve, though single readings can be large; an effect the other way counts as inactive or inconclusive.

Tests used:
[1] = target: Progesterone receptor (Homo sapiens) (UniProt P06401); experiment: qHTS assay to identify small molecule agonists of the progesterone receptor (PR) signaling pathway (AID 1346784; calls by dose curve; further: nearly all actives have a fitted effect of over 30% in size)
Procedure, shortened: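 Agonist qHTS: compounds pinned onto 3,000 PR-UAS-bla HEK 293T cells per well in charcoal-stripped serum medium, 16hr at 37C, then beta-lactamase activity measured by LiveBLAzer FRET fluorescence after 2 hours at room temperature.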

[2] = target: Progesterone receptor (Homo sapiens) (UniProt P06401); experiment: qHTS assay to identify small molecule antagonists of the progesterone receptor (PR) signaling pathway (AID 1346795; active means well fitted inhibition curve with a large enough effect in the signal ratio in the repeat runs, not every such curve was filed as active; the % refers to the signal ratio; further: potency means the concentration at half of the fitted maximal effect)
Procedure, shortened: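 Antagonist mode with agonist R5020 at 1 nM final and 16 hr incubation at 37C. Reporter was beta-lactamase driven by UAS in HEK293T (PR-UAS-bla), 2% charcoal-stripped serum; signal from LiveBLAzer FRET substrate, 2 hr at room temperature.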

[3] = qHTS assay to identify small molecule antagonists of the progesterone receptor (PR) signaling pathway - cell viability counter screen (AID 1346798); further: series mostly up to about 92 µM; nearly all actives have a fitted effect of over 50% in size
Procedure, shortened: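 Cytotoxicity read as CellTiter-Glo luminescence (30 min, room temperature) in the same wells as the beta-lactamase readout. HEK293T PR-UAS-bla cells in charcoal-stripped 2% FBS received compound and R5020, then 16 h at 37C, 5% CO2.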

[4] = qHTS assay to identify small molecule antagonists of the TGF-beta/Smad signaling pathway - cell viability counter screen (AID 1346824); further: nearly all actives have a fitted effect of over 50% in size
Procedure, shortened: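 SBE-bla HEK 293T cells were plated overnight at 37 C, then given compounds in DMSO plus TGF-beta1 (added as 0.25 ng/mL solution) for 5 hr. After the bla read, CellTiter-Glo was added to the same wells and luminescence read after 30 min at room temperature.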

[5] = qHTS assay to identify small molecule agonists of the TGF-beta/Smad signaling pathway - cell viability counter screen (AID 1346829); further: top concentration of the series differs between compounds; nearly all actives have a fitted effect of over 45% in size
Procedure, shortened: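 Luminescence from CellTiter-Glo, read after a 30 min room-temperature incubation, gives cell viability of SBE-bla HEK 293T cells treated 5 hr with compounds at 37 C.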

[6] = qHTS assay to identify small molecule agonists of the TGF-beta/Smad signaling pathway (AID 1346859; active means well fitted activation curve with a large enough effect in the signal ratio in the repeat runs, not every such curve was filed as active; the % refers to the signal ratio; further: series mostly up to about 77 µM)
Procedure, shortened: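 Fluorescence (ex 405 nm; em 460 and 530 nm) was read 2 h after LiveBLAzer FRET substrate at RT. The preceding compound treatment of overnight-plated SBE-bla HEK293T cells lasted 5 h at 37 C.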

[7] = target: Thyrotropin-releasing hormone receptor (Homo sapiens) (UniProt P34981); experiment: qHTS assay to identify small molecule antagonists of the thyrotropin-releasing hormone receptor (TRHR) signaling pathway (AID 1346877; active means well fitted inhibition curve with a large enough effect in the repeat runs, not every such curve was filed as active; further: series mostly up to about 51 µM)
Procedure, shortened: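 Human TRHR in HEK293 cells; inhibition of the intracellular calcium rise triggered by 1 nM TRH was followed by fluorescence over 3 min. Compounds were run at 15 concentrations, three replicates each.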

[8] = target: Thyrotropin-releasing hormone receptor (Homo sapiens) (UniProt P34981); experiment: qHTS assay to identify small molecule agonists of the thyrotropin-releasing hormone receptor (TRHR) signaling pathway (AID 1346891; calls by dose curve; further: series mostly up to about 58 µM)
Procedure, shortened: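 Agonist-mode intracellular calcium readout: kinetic fluorescence over 3 min at 1 s intervals after compound addition to TRHR-HEK293 cells (18 h seeded, 2 h dye-loaded at 37 C). Fifteen concentrations, triplicates.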

[9] = Human pregnane X receptor (PXR) small molecule agonists, qHTS cell viability counter screen (AID 1346977); further: nearly all actives have a fitted effect of over 50% in size
Procedure, shortened: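 Same-well viability read: CellTiter-Fluor added after 23 hr compound exposure, fluorescence measured 1 hr later. Cells were PXR-Luc HepG2 seeded at 2,000/well in 5% charcoal-stripped FBS medium, rested 5 hr before dosing at 37 C.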

[10] = Caspase-3/7 induction in HepG2 cells by small molecules, qHTS assay (AID 1346978); further: nearly all actives have a fitted effect of over 15% in size
Procedure, shortened: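 Wild-type HepG2 cells (2,000/well) were settled 5 h at 37 C, 5% CO2, then exposed to compounds in DMSO for 17 h. Caspase-3/7 activity was read by luminescence 30 min after adding Caspase-Glo 3/7 reagent at room temperature.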

[11] = Caspase-3/7 induction in CHO-K1 cells by small molecules, qHTS cell viability counter screen (AID 1346979); further: nearly all actives have a fitted effect of over 35% in size; further: potency means the concentration at half of the fitted maximal effect
Procedure, shortened: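 Cytotoxicity counter screen: CellTiter-Fluor added to compound-treated wild-type CHO-K1 cells at 16 h (37C, 5% CO2), fluorescence measured 1 h later; same wells as caspase-3/7 measurement.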

[12] = Caspase-3/7 induction in CHO-K1 cells by small molecules, qHTS assay (AID 1346980); further: nearly all actives have a fitted effect of over 15% in size
Procedure, shortened: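 Wild-type cells were seeded at 1,500 per well and settled 5 hr at 37 C, 5% CO2, then exposed to DMSO-dissolved compounds for 17 hr. Caspase-Glo 3/7 reagent was added, and luminescence was read after 30min at room temperature.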

[13] = Caspase-3/7 induction in HepG2 cells by small molecules, qHTS cell viability counter screen (AID 1346981); further: nearly all actives have a fitted effect of over 30% in size; further: potency means the concentration at half of the fitted maximal effect
Procedure, shortened: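 The parent HepG2 line is plated at 2,000 cells per well and rested 5 hr before compound pinning from DMSO stocks. Following a 16-hr treatment at 37 C, a fluorogenic live-cell substrate (CellTiter-Fluor) reports viability after 1 hr.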

[14] = target: Nuclear receptor subfamily 1 group I member 2 (Homo sapiens) (UniProt O75469); experiment: Human pregnane X receptor (PXR) small molecule agonists, qHTS assay (AID 1346982); further: nearly all actives have a fitted effect of over 35% in size; further: potency means the concentration at half of the fitted maximal effect
Procedure, shortened: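 After plating in 5% charcoal-stripped FBS and a 5 hr rest, PXR-Luc HepG2 cells received compounds in DMSO. Following 24 hr at 37 C, ONE-Glo was added and light output read.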

[15] = target: Acetylcholinesterase (Homo sapiens) (UniProt P22303); experiment: Acetylcholinesterase (AChE) small molecule antagonists: enzyme-based qHTS assay (AID 1347397; calls by dose curve; further: nearly all actives have a fitted effect of over 55% in size); details: Potency: AChE enzyme activity inhibition
Procedure, shortened: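 Tox21 library chemicals are tested in qHTS format against recombinant human AChE. The enzyme, dispensed at 50 mU/mL, sits with compound for 30 min at room temperature. A DTNB–acetylthiocholine cocktail follows, and colour is read after 10 min.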

[16] = target: Acetylcholinesterase (Homo sapiens) (UniProt P22303); experiment: Acetylcholinesterase (AChE) small molecule antagonists: colormetric cell-based qHTS assay (AID 1347395; calls by dose curve; further: nearly all actives have a fitted effect of over 30% in size)
Procedure, shortened: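 Colorimetric readout: DTNB quantifies thiocholine from acetylthiocholine hydrolysed by endogenous AChE of SH-SY5Y cells (2,000/well, plated overnight). Compound pretreatment 30 min, substrate incubation 90 min, both 37 C.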

Chain of Thyrotropin-releasing hormone receptor (Homo sapiens) (P34981 whole entry, looked up): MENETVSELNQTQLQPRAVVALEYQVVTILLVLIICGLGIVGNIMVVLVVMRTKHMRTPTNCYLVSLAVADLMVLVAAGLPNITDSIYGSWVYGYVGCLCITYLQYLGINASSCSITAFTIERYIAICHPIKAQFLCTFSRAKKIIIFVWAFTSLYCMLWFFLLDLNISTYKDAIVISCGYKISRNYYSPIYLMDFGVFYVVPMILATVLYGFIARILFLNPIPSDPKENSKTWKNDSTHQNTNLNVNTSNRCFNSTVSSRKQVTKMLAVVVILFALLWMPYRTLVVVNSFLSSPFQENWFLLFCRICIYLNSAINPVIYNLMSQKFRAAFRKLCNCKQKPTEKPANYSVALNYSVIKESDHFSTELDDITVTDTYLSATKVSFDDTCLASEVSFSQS
Chain of Progesterone receptor (Homo sapiens) (P06401 whole entry, looked up): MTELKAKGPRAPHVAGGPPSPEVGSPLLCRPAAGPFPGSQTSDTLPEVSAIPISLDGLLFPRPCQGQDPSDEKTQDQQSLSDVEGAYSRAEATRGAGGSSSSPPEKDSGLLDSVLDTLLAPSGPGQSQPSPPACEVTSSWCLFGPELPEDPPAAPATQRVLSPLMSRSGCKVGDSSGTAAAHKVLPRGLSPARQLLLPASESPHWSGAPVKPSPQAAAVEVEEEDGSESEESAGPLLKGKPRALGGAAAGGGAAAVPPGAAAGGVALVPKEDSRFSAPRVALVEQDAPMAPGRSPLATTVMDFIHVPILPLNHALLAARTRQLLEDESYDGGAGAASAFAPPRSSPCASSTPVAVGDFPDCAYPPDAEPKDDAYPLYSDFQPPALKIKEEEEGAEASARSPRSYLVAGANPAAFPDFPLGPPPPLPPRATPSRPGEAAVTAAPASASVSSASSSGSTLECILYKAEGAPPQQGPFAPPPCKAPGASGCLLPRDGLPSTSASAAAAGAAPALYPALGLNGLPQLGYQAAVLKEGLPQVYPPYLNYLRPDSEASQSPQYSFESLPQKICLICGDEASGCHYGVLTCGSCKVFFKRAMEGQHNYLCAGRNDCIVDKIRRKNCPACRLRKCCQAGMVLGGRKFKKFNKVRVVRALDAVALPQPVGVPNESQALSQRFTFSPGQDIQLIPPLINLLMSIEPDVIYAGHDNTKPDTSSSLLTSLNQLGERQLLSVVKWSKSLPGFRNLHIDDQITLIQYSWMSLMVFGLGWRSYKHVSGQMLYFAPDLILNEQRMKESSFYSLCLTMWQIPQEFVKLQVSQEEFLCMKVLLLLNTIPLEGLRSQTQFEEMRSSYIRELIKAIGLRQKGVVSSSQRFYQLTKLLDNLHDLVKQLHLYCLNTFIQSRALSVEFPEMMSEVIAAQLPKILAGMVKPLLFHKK
Chain of Acetylcholinesterase (Homo sapiens) (P22303 whole entry, looked up): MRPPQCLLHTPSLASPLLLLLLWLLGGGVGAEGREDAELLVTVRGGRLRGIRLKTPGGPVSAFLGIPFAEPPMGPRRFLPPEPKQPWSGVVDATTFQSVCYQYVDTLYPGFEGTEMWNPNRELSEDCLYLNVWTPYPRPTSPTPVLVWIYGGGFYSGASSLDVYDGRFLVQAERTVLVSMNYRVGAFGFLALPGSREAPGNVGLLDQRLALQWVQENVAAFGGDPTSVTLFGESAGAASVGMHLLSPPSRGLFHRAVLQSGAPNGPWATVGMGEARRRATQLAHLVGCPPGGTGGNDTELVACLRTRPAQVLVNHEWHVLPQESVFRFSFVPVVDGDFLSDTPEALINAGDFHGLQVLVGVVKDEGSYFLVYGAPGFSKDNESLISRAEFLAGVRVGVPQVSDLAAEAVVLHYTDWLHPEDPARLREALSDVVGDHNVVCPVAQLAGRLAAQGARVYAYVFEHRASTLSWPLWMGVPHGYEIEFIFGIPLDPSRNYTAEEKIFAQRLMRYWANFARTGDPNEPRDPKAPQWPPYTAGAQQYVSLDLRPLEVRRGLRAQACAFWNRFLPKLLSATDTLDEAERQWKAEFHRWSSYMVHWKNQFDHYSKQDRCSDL
Chain of Nuclear receptor subfamily 1 group I member 2 (Homo sapiens) (O75469 whole entry, looked up): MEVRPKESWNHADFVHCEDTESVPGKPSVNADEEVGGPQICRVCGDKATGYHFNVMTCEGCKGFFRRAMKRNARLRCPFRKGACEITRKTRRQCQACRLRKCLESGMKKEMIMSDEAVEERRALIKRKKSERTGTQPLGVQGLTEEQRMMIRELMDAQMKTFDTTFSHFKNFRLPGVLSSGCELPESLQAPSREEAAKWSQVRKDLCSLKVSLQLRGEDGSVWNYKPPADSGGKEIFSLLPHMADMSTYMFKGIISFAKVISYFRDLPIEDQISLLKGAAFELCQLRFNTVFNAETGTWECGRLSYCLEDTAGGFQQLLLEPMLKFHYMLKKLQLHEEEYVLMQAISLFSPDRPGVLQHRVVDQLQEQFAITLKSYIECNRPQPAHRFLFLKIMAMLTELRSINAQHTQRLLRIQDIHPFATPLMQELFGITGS

Structure (SMILES) | Potency [1] | Potency [2] | Potency [3] | Potency [4] | Potency [5] | outcome [6] | Potency [7] | Potency [8] | Potency [9] | Potency [10] | Potency [11] | Potency [12] | Potency [13] | Potency [14] | Potency [15] | Potency [16]
COC(=O)c1ccccc1S(=O)(=O)NC(=O)Nc1nc(C)nc(OC)n1 | inactive | inactive | inactive | inactive | inactive | inactive | inactive | inactive | inactive | inactive | inactive | inactive | inactive | inactive | inactive | –
O=C1C(Cl)=C(Cl)C(=O)C(Cl)=C1Cl | inactive | inactive | inactive | – | inactive | – | inactive | inactive | – | inactive | 24.2 µM (active) and 24.3 µM (active) | inactive | 54.3 µM (active) | 60.9 µM (active) and 61.1 µM (active) | inactive | –
CO/N=C(\C(=O)OC)c1ccccc1CO/N=C(\C)c1cccc(C(F)(F)F)c1 | inactive | 6.86 µM (active) | inactive | – | inactive | inactive | inactive | inactive | – | inactive | 137 nM (active) | – | – | 0.686 µM (active) | inactive | –
CNC(=O)CSP(=O)(OC)OC | inactive | inactive | inactive | inactive | inactive | inactive | – | – | inactive | inactive | – | – | inactive | inactive | inactive | –
O=[N+]([O-])c1ccc(CCl)cc1 | inactive | inactive | inactive | inactive | inactive | inactive | – | – | inactive | inactive | inactive | inactive | inactive | inactive | inactive | inactive
O=C(NC(=O)c1c(F)cccc1F)Nc1ccc(Oc2ccc(C(F)(F)F)cc2Cl)cc1F | inactive | inactive | inactive | – | inactive | inactive | inactive | inactive | inactive | inactive | 61100 nM (active) | inactive | – | 19.3 µM (active) | inactive | inactive
Clc1ccc(C(c2ccc(Cl)cc2)C(Cl)Cl)cc1 | inactive | 7.82 µM (active) | inactive | inactive | – | inactive | – | – | – | inactive | – | – | inactive | 19.6 µM (active) | inactive | inactive
